Sampled rows, rich in hits. Any-hit rate of the full collection: about 12%.
WT yeast gro inh: growth inhibition of WT strain, primary screen, mitochondrial fusion inhibitor project, WT and mutant strains, chemical genetic; mitochondrial fusion phenotypic screen; inhibition, % at 10 µM; 190,000 tested, 2.1% active; in the data active = inhibition above about 58%; tested in S. cerevisiae
ROMK mod: ROMK potassium channel modulators, primary screen, cell-based, thallium flux, MLSMR library; ATP-sensitive inward rectifier potassium channel 1 (Homo sapiens), P48048; Tet-inducible ROMK, thallium flux fluorescence; actives lie on both sides; B-score at 10 µM; 130,000 tested, 2% active; AID 1918, 2009;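 active = signal ratio slope over the read window, or its plate-corrected B-score, at least 3 SD from the plate mean, either direction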;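 also: B-score of the F/F0 ratio slope over 7 to 12 s after thallium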
Target sequence (P48048 whole entry, looked up): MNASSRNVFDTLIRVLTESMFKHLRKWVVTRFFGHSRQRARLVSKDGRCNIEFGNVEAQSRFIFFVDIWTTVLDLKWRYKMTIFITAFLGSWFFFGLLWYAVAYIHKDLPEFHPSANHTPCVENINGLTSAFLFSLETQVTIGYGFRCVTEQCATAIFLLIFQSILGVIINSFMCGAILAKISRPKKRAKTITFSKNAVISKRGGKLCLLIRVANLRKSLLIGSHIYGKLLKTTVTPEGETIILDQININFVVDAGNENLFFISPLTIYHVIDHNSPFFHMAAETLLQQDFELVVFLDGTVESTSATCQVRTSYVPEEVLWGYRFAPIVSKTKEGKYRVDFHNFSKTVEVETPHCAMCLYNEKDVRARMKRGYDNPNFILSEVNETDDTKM
KCC2 mod: KCC2 cotransporter modulators, thallium flux, primary screen, cell-based, HEK293 KCC2, FluoZin-2 fluorescence, MLSMR. 190,000 tested, 2.2% active. KCC2 cells, thallium flux FluoZin-2 fluorescence. B-score of Tl+ flux slope (higher = more flux/activation; lower = inhibition) at 10 µM. Solute carrier family 12 member 5 (Homo sapiens), Q9H2X9;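 active = thallium flux slope and its plate-corrected score both differing from the plate sample mean at a set confidence after two filtering rounds, in either direction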;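 also: slope of fluorescence scaled to starting intensity during 10 to 20 s after thallium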
Ins promoter up: insulin promoter activators in MIN6 cells, imaging, high-content screening, mouse beta cells; MIN6 insulin promoter-GFP reporter; active compounds read high; AID 1625, 2009; 190,000 tested, 0.3% active; z-score at 5 µM;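 active = z-score above 3 at 5 µM with at least 500 cells counted in the well; inconclusive = wells under 500 cells, flagged as cytotoxic or low count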
Insulin prom inh: inhibitors of insulin promoter-driven GFP, primary screen, imaging, TRM-6 cells (human fetal islet line), eGFP reporter, cell count; reporter expression induced with tamoxifen; inhibition, % at 2 µM; 130,000 tested, 0.9% active; AID 1273, 2008;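 active = inhibition above the mean plus 3 SD, with well images judged a real hit on visual review, cut at about 60% in these data, passing the limit was not always enough; inconclusive = inhibition over the cutoff but images rejected on review; inactive = inhibition not above the cutoff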
Lmaj promast: Leishmania major promastigote growth inhibition, primary screen; Leishmania major promastigotes, resazurin fluorescence viability; inhibition, % at 10 µM; 200,000 tested, 9% active; in the data active = inhibition above about 50%;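 also: promastigotes grown with compound for 44 hours at 28 °C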
KCC2 secondary: KCC2 modulators in sodium-free buffer, confirmation, cell-based, HEK293 KCC2, thallium flux, secondary assay; shares compounds with KCC2 mod; FluoZin2 fluorescence; active compounds read high; normalised thallium flux (F/F0 slope) at 10 µM; 3,700 tested, 15% active; AID 1713, 2009;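 active = thallium flux slope above the same plate's solvent-only control mean plus 3 SD; inconclusive = the two replicate wells disagree; inactive = no significant difference from solvent-only control wells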
KCC2 bumet counter: thallium flux persisting under bumetanide in KCC2 cells, confirmation, counter-screen for KCC2 modulator project, cell-based, HEK293 KCC2, FluoZin2, secondary assay 3; shares compounds with KCC2 mod; HEK293-KCC2 + bumetanide/ouabain; active compounds read high; normalized thallium flux at 10 µM; 3,700 tested, 49% active; AID 1714, 2009;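 active = thallium entry rate above the same plate's blocked-transporter control wells by more than 3 SD; inconclusive = the two repeat wells disagree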;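 also: raw slope of fluorescence over initial fluorescence between 10 and 20 s after thallium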
KCC2 secondary2: KCC2 modulators without ouabain present, confirmation, cell-based, HEK293 KCC2, thallium flux, FluoZin2, secondary assay 2 | thallium flux FluoZin2 fluorescence; actives lie on both sides; F/F0 rise rate, 10–20 s post-thallium | AID 1715, 2009 | 3,700 tested, 23% active | normalized thallium flux at 10 µM | shares compounds with KCC2 mod;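 active = thallium flux slope more than 3 SD above or below the plate's solvent-only control mean, mostly below; inconclusive = the two repeat wells disagreed; inactive = no significant shift from solvent-only controls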;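 also: raw slope with 0.1% DMSO as baseline and bumetanide as block control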
HEK counter1: thallium flux modulation in parental HEK cells, confirmation, counter-screen for KCC2 modulator project, cell-based, counterscreen 1; shares compounds with KCC2 mod; 3,700 tested, 46% active; HEK293 parental cells, thallium flux FluoZin2, ouabain; baseline-ratio fluorescence slope, 10–20 s after thallium; AID 1716, 2009; thallium flux rate (normalised fluorescence) at 10 µM;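 active = thallium flux rate significantly above the same plate's solvent-only control wells, beyond their mean plus 3 SD; inconclusive = the two replicate wells gave conflicting results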
KCC2 retest ouab: KCC2 inhibitors and activators, ouabain retest, confirmation, HEK-KCC2 cells; shares compounds with KCC2 mod; HEK293-KCC2, thallium flux FluoZin2 fluorescence; bidirectional: low = inhibitor, high = activator; raw Tl+ flux slope (below DMSO = inhibition, above = activation) at 10 µM; 3,700 tested, 48% active; AID 1717, 2009;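 active = thallium flux slope beyond 3 SD from same-plate DMSO control mean in most replicates, usually higher, sometimes lower; inconclusive = repeat tests gave conflicting results; inactive = no significant difference from controls in most replicates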;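 also: slope of initial-normalized fluorescence between seconds 10 and 20 after thallium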
HEK counter2: native HEK Tl+ uptake effects, second counter-screen – HEK cells, counterscreen 2, counter-screen for KCC2 modulator project, confirmation | AID 1718, 2009 | shares compounds with KCC2 mod | HEK293 parental, thallium flux FluoZin-2 fluorescence slope | 3,700 tested, 33% active | thallium flux slope at 10 µM;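 active = thallium flux slope above the same plate's solvent-control mean plus 3 SD in both duplicate wells; inconclusive = duplicate wells that disagreed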;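 also: run without ouabain in cells lacking the KCC2 cotransporter; slope of fluorescence scaled to its starting value between 10 and 20 s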
* hit, by the source's call; i = inactive; ? = inconclusive; / = not tested or not shown.

SMILES	WT yeast gro inh	ROMK mod	KCC2 mod	Ins promoter up	Insulin prom inh	Lmaj promast	KCC2 secondary	KCC2 bumet counter	KCC2 secondary2	HEK counter1	KCC2 retest ouab	HEK counter2
COc1ccc(-c2csc(NC(=O)c3ccccc3NS(=O)(=O)c3ccc(F)c(F)c3)n2)cc1	87.3*	-0.386	-4.55*	-4.95	/	48.6	0.00524*	0.0111*	0.033	?	0.0112*	0.0115
COc1ccc(CCN(C)C(=O)c2ccc(S(=O)(=O)NCc3ccco3)cc2)cc1OC	-15.2	0.593	0.571	-0.13	-120.0	-9.1	/	/	/	/	/	/
CCCC(=O)N(c1ccc(OC)cc1)C1C=CS(=O)(=O)C1 (stereo not given)	-13.7	/	-0.694	1	-22.9	-4.9	/	/	/	/	/	/
CC(=O)Nc1sc(N/N=C\c2ccc(O)cc2)nc1-c1cccs1	/	-0.759	-0.213	0.07	/	/	/	/	/	/	/	/
O=C(Nc1nc(-c2ccncc2)cs1)c1ccco1	9.3	-0.234	/	-1.74	21.4	8.5	0.00749	0.00417	0.0314	0.0074	0.0198	0.00931
COC(=O)n1c(=S)oc2cc(Cl)ccc21	15.3	/	3.03*	-0.62	62.5	-4.4	0.0183*	0.0232*	0.0353	0.0154*	0.0291*	0.0123
O=C(CN1C(=O)CSc2ccccc21)N1CCc2ccccc21	8.2	/	-4.86*	-0.2	6.7	-5.4	0.00698	0.00555	0.0322	0.00839	0.0138*	0.0112
Cn1c(C(=O)NCCCN2CCN(c3ccccc3F)CC2)cc2c(=O)n(C)c3ccccc3c21	-0.6	/	-3.08	0	/	36.5	0.00739	0.00455	0.0236*	0.00759	?	0.011
CCOc1cc(N2CCOCC2)c(OCC)cc1NC(=O)Cc1cn2ccsc2n1	-0.1	0.506	0.24	0.31	/	-4.7	/	/	/	/	/	/
S=C(Nc1ccccc1)N1CCCCCC1	-6.1	/	/	0.31	-43.3	-6.5	/	/	/	/	/	/
CN1CCN(C(c2ccccn2)c2cc(Cl)c3cccnc3c2O)CC1 (stereo not given)	2.0	-0.0174	1.36	-1.06	/	-0.8	/	/	/	/	/	/
c1ccc(C(c2ccccc2)N2CCN(c3ccc4ccccc4n3)CC2)cc1	29.7	0.458	-0.0533	/	22.9	7.3	/	/	/	/	/	/
CCCOc1ccccc1C1CC(=O)NC2=C1C(=O)CCC2 (stereo not given)	3.9	/	0.658	-1.13	/	-3.3	/	/	/	/	/	/
Cc1ccc(/C=N/Nc2cc(C)nc(N3CCOCC3)n2)cc1	/	/	0.769	0.32	/	/	/	/	/	/	/	/
Cc1cccc(OCC(=O)Nc2ccccc2N2CCCCC2)c1	28.6	0.498	/	-0.49	40.7	2.4	/	/	/	/	/	/
Cc1n[nH]c(=O)n1-c1ccc(OC(F)(F)F)cc1	-12.6	0.582	0.934	0.24	0.0	-8.8	/	/	/	/	/	/
CCOC(=O)c1ccccc1NC(=O)C1COc2ccccc2O1 (stereo not given)	23.1	-0.5	-5.18*	0.14	/	5.8	0.00937	0.00479	0.0296	0.00656	0.0243	0.00966
CCC1CCC2(CC1)NC(CO)(CO)CO2 (stereo not given)	-9.5	0.422	4.96*	/	/	-4.5	0.00803	0.00487	0.0278	0.00803	0.0189	0.0111*
O=C(CCN1CCN(c2ccccc2F)CC1)Nc1ccccc1F	12.2	-0.15	/	-0.2	57.1	9.1	/	/	/	/	/	/
COCCNS(=O)(=O)c1ccc(-c2ccc(Cl)cc2)cc1	8.2	-0.911	-2.77*	/	/	0.4	0.00725	0.00525	0.0258*	0.00796	?	0.0116
CS(=O)(=O)N(CC(=O)N/N=C/c1cc2c(cc1Br)OCO2)c1ccccc1Br	17.4	0.338	5.12*	0.42	/	8.8	0.00749	0.00455	0.0299	0.00766	0.0187	0.0108
O=C1/C(=C/c2ccncc2)Oc2cc(OS(=O)(=O)c3ccccc3)ccc21	/	/	0.133	-0.48	/	/	/	/	/	/	/	/
C/C(N)=C(/C#N)C(=O)CSc1nnc(SCc2ccc(Cl)cc2)s1	19.5	1.63	/	0.72	-14.3	-2.7	0.00697	0.00709	0.0318	0.00415	?	0.0118
Cc1ccc(Sc2ncccc2C(=O)NC2CCCCCC2)cc1C	-4.3	0.719	0.077	-0.18	-33.3	-4.9	/	/	/	/	/	/
NC(=O)c1ccc([N+](=O)[O-])cc1SCc1ccccc1	9.5	/	-2.33	-0.29	12.8	-1.0	/	/	/	/	/	/
SMILES	WT yeast gro inh	ROMK mod	KCC2 mod	Ins promoter up	Insulin prom inh	Lmaj promast	KCC2 secondary	KCC2 bumet counter	KCC2 secondary2	HEK counter1	KCC2 retest ouab	HEK counter2
COc1cc(NC(=O)Cn2ncc(Cl)c(Cl)c2=O)c(C)cc1[N+](=O)[O-]	-2.4	-1.94	-5.06*	?	/	89.4*	0.00832	0.00535	0.0334	0.00587*	0.0169*	0.01
CC(C)/C=C1\CC/C(=C\c2cccnc2)C1=O	-2.4	-0.711	-4.12*	-0.37	-50.0	53.9*	0.00903	0.00536	0.033	0.00402	0.0183	0.0106
CC1CCN(C(=S)NC(=O)c2cccs2)CC1	33.4	/	55.5*	0.17	/	-7.5	0.033*	0.0831*	?	0.0552*	0.069*	0.0185*
CCOC(=O)c1sc(-c2ccc(C)cc2)c(C#N)c1C	6.6	-0.124	5.26*	-0.46	3.3	-7.4	0.00946	0.00575	0.0307	0.0073	0.0199	0.0104
CCOc1ccc(NC(=O)c2cc3c(=O)n(C)c4ccccc4c3n2C)cc1	-7.7	/	-2.01	0.43	/	19.6	0.00768	0.00673	0.0328	0.00738	?	0.0107
Cc1cccc(OCCc2nnc(N)s2)c1C	5.8	0.672	-5.93*	-0.55	/	1.7	0.0066	0.00492	0.0256*	0.00787	?	0.0122

Screening data deposited in PubChem BioAssay by several laboratories.
